Screens (PubChem BioAssay)
The list is not random: actives were taken first. Their share in the collection is about 2.4%.
Pol kappa inh-1 = blocks human DNA polymerase kappa activity; Potency, µM (series often up to 107 µM), hits mostly inhibitors; actives 0.53% (n = 400,000); Q9UBT6; AID 588579; purified Pol kappa, fluorescent DNA synthesis assay, 10 min
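Inhibition of 10 nM Pol kappa is measured by a fluorescent read-out at 0 and 10 min following addition of 50 nM substrate (final), with a 15-min room-temperature compound preincubation.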
GLS inhibitor = blocks human kidney-isoform glutaminase activity; actives 0.21% (n = 410,000); GLS enzymatic activity, qHTS titration; O94925; Potency, µM (series often up to 45.5 µM), hits mostly inhibitors
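Human kidney-isoform GLS in 45 mM KH2PO4 pH 8.2, 0.02% Tween-20, with compound, started with 1mM L-Glutamine (added stock). Glutamate oxidase/HRP/Amplex red coupled fluorescence read at start and after 30 min at RT.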
KAT2A inh = blocks human GCN5L2 histone acetyltransferase; Q92830; GCN5L2 HAT assay, ThioGlo1 CoA-SH fluorescence; actives 0.21% (n = 390,000); Potency, µM (highest dose often 58.9 µM), usual class: inhibitors; AID 504327
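Preincubate 20nM GCN5L2 with compound 15 min, RT → add 50uM ThioGlo1 + 75uM H3(1-25) + 70uM acetyl-CoA → read fluorescence 0 and 20 min. Primary qHTS; fluorescent artifacts likely.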
Pol eta inh-1 = inhibitors of human DNA polymerase eta; Potency, µM (titrated, usually from 114 µM), most hits filed as inhibitors; recombinant Pol eta, fluorescent DNA replication assay; AID 588591; actives 1.2% (n = 390,000); Q9Y253
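Fluorescent replication assay: 50 nM final substrate added after a 15 min room-temperature compound preincubation with 10 nM enzyme. Signal taken at 0 min and again at 10 min.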
Pol iota inh = inhibitors of human DNA polymerase iota | Q9UNA4 | Pol iota fluorescent replication assay, 10 min | Potency, µM (doses to about 115 µM), usual class: inhibitors | actives 1% (n = 390,000)
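Fluorescent replication assay read twice, at 0 min and 10 min after adding 50 nM (final) substrate. Enzyme (10 nM) and compounds were first incubated 15 min at room temperature; enzyme-free buffer wells were negative controls.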
POLB inh = inhibitors of human DNA polymerase beta; actives 1.3% (n = 340,000); Potency, µM (top dose mostly 114 µM), most hits filed as inhibitors; P06746; AID 485314; Pol beta primer extension/strand displacement, fluorescence kinetic
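Enzyme-only controls used 10 nM Pol beta; buffer lacking enzyme served as negative control. Compound preincubated 15 min, then 50 nM substrate added; 0 and 10 min reads at room temperature.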
PGK validate = blocks T. brucei phosphoglycerate kinase; shares compounds with Pol kappa inh-1; TbPGK coupled GAPDH assay, Kinase-Glo luminescence; Potency, µM (titrated, usually from 57.5 µM), actives largely listed as inhibitors; actives 79% (n = 500); also: nearly all actives have a fitted effect of over 65% in size
Target sequence (P07378 whole entry, looked up): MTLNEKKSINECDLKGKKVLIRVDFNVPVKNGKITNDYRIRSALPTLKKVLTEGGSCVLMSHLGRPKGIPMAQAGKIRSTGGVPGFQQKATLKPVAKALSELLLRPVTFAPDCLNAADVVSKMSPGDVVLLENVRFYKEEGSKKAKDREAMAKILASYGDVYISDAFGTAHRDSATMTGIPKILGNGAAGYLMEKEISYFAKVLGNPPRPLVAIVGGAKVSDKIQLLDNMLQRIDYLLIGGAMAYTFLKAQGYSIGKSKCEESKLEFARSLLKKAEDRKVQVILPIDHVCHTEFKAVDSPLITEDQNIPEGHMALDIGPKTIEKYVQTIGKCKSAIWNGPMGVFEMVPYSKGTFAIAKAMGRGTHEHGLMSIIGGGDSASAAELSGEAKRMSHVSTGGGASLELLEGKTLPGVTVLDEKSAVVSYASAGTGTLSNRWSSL
Pol iota confirm = Human Pol iota inhibitor confirmatory assay; actives 77% (n = 1,500); Pol iota primer extension, TAMRA/BHQ fluorescence; Potency, µM, usual class: inhibitors; AID 720496; shares compounds with Pol kappa inh-1
Pol kappa inh-2 = confirmation of human DNA polymerase kappa inhibitors | actives 76% (n = 920) | AID 720501 | Potency, µM, hits mostly inhibitors | purified Pol-kappa, fluorescent strand-displacement substrate | shares compounds with Pol eta inh-1
Pol eta inh-2 = Pol eta (human) inhibition, cherry-pick confirmation; Pol eta primer extension, TAMRA/BHQ fluorescence, 10 min; actives 64% (n = 2,600); Potency, µM, usual class: inhibitors; shares compounds with Pol eta inh-1
Hits are given with their value; – = inactive; ? = inconclusive; · = no result shown. Calls follow the shape of the dose curve; as a rule, active = well fitted curve in the direction sought with a large enough effect; inconclusive = small, poorly fitted or top-dose-only effect, or another doubt; inactive = no such curve, though single readings can be large; an effect the other way counts as inactive or inconclusive.

SMILES	Pol kappa inh-1	GLS inhibitor	KAT2A inh	Pol eta inh-1	Pol iota inh	POLB inh	Pol iota confirm	Pol eta inh-2	others
O=C(Nc1cccc2c(=O)cc(-c3nn[nH]n3)oc12)c1ccc(OCCCCc2ccccc2)cc1	·	–	·	·	·	·	·	·
O=C1NN(c2ccccc2)C(=O)/C1=C\c1coc2ccc(O)cc2c1=O	?	–	–	?	?	?	·	?
Cc1ccc2onc(CNC(=O)N(C)Cc3ccccc3)c2c1	–	–	–	–	–	–	·	·
CN(C)c1ncc(C2=C(Cl)C(=O)C(N3CCCC3)=C(Cl)C2=O)s1	28µM	–	·	20µM	7.9µM	·	38	34
COc1cc(/C=N/NC(N)=O)ccc1OCC(=O)Nc1ccc(C)c(C)c1	89µM	–	–	28µM	32µM	?	42	76
Cc1ccc(-n2nnnc2SCC(=O)NCCc2ccccc2)cc1C	–	–	–	?	–	–	·	·
Cc1ccc(-n2c(C)nc3oc4ccccc4c(=O)c3c2=O)cc1	?	–	–	79µM	?	40µM	24	38
O/C=c1\ccc2cccc3nc(C(F)(F)F)nc1c23	?	?	–	25µM	0.89µM	3.2µM	67	48	Pol kappa inh-2=?
O=C(COc1ccccc1/C=C1/NC(=O)NC1=O)Nc1ccccc1	–	–	–	–	–	–	·	·
O=C(COC(=O)Cc1ccc(Cl)cc1)NCc1ccco1	79µM	?	–	8.9µM	22µM	·	19	19	Pol kappa inh-2=11
CCN1CCN(C(=O)c2cc3cc([N+](=O)[O-])ccc3oc2=O)CC1	–	–	–	–	–	–	·	·
COc1ccc(/C=C2\C(=O)NC(=O)c3ccccc32)cc1OC	–	–	·	20µM	32µM	·	84	30
O=C1c2ccccc2-c2nnc(-c3ccc(F)cc3)cc21	–	–	–	–	?	–	·	·
CCOc1ccccc1NS(=O)(=O)c1ccc(N2CCCCS2(=O)=O)cc1	–	–	–	–	–	–	·	·
Cc1ccc(NC(=O)CN2C(=O)S/C(=C\c3ccc(-c4cccc(C(=O)O)c4C)o3)C2=O)cc1C	89µM	–	–	8.9µM	10µM	10µM	·	·	PGK validate=4.1µM
CNC(=O)c1ccc2nc(-c3ccccc3)c(-c3ccccc3)nc2c1	–	·	·	·	–	·	·	·
COC(=O)c1ccc(NC(=O)c2ccc(NC(=O)c3ccco3)cc2)cc1	–	–	?	?	?	–	?	·
CN(C)c1cc2c3ccccc3ccc2c2ccccc12	–	·	·	·	–	·	·	·
CN(C)c1ccc(/C=C/c2ccnc3c(-c4ccccc4)cccc23)cc1	–	·	·	·	–	·	·	·
Cc1cccc(OCCCCn2c(C3CC(=O)N(c4ccc(C)cc4C)C3)nc3ccccc32)c1 (stereo not given)	–	–	–	–	–	–	·	·
Cc1ccc(C(=O)NNC(=O)CSc2nnc3c(n2)[nH]c2ccc(F)cc23)cc1	–	–	?	79µM	–	5µM	19	?	Pol kappa inh-2=19
COc1ccc(NC(=O)c2cc(C)nc3ccccc23)cc1S(=O)(=O)N1CCOCC1	–	–	–	–	–	·	·	·
CSc1ccc(C=NNc2ccc(S(=O)(=O)Nc3ccccc3C(=O)O)cc2[N+](=O)[O-])cc1	?	–	?	?	25µM	·	·	·	PGK validate=4.1µM
Cc1cc(C(=O)NNC(=O)/C=C/c2ccco2)c(C)o1	22µM	10µM	–	2.2µM	3.2µM	·	?	17	PGK validate=16µM
CCc1ccc(CNc2ccc3c(c2)ncn3CC)cc1	–	–	–	–	–	–	·	·
SMILES	Pol kappa inh-1	GLS inhibitor	KAT2A inh	Pol eta inh-1	Pol iota inh	POLB inh	Pol iota confirm	Pol eta inh-2	others
Nc1ccc(Br)c2cccnc12	–	–	–	?	?	–	·	?
Cc1cc(C)n(-c2ccc(C(=O)O)cc2)n1	–	–	–	–	–	–	·	·
O=C(/C=C/c1ccc(O)c(O)c1)NC(=O)c1ccccc1O	32µM	?	–	7.9µM	?	10µM	?	60
O=C(Cn1cnc2nc3c(cc2c1=O)CCCC3)Nc1ccc(F)cc1Cl	–	–	–	–	–	–	·	·
O=C1c2ccccc2C(=O)c2[nH]cnc21	–	–	–	–	–	?	·	·
COc1ccc(/C=N/NC(=O)c2cc(Br)ccc2O)cc1Cn1cc(Cl)cn1	–	–	–	?	–	?	·	·
C[N+]1(CC(=O)c2ccc3c(c2)CCCC3)CCOCC1	–	·	·	·	–	·	·	·
O=C1c2cccc(NCCNCCO)c2C(=O)c2cccc(NCCNCCO)c21	28µM	–	·	7.1µM	45µM	·	19	·	Pol kappa inh-2=19
O=S(=O)(c1ccc2nc(-c3ccco3)c(-c3ccco3)nc2c1)N1CCOCC1	?	–	?	14µM	?	28µM	42	24	Pol kappa inh-2=9.5
C=C(C)C(=O)Oc1ccc(N=Nc2ccc(C)cc2)ccc1=O	50µM	?	·	3.5µM	?	·	24	19	PGK validate=1.5µM;Pol kappa inh-2=11
O=c1[nH]/c(=C/c2ccc3c(c2)OCO3)c(=O)[nH]/c1=C/c1ccc2c(c1)OCO2	–	·	·	·	–	·	·	·
